# Experimental data taken from article PMC7862700, “An all-to-all approach to the identification of sequence-specific readers for epigenetic DNA modifications on cytosine”.
# How the values were obtained:
# Experiment in all cases: DAPPL (digital affinity profiling via proximity ligation, sequencing); 10 mM Tris-HCl pH 7.5, 50 mM NaCl, 1 mM DTT, 4% glycerol, room temperature, 30 min; GST-TFs on glutathione beads, 16-mer random dsDNA library, 0.1% formaldehyde crosslink after washing; high values mean tight binding
# Conditions in all cases: protein: recombinant; tags: N-terminal GST; dsDNA, one strand shown
# [1] = molecular target: T1, FLI1 (Homo sapiens, UniProt Q01543 1-452)
# T1 sequence: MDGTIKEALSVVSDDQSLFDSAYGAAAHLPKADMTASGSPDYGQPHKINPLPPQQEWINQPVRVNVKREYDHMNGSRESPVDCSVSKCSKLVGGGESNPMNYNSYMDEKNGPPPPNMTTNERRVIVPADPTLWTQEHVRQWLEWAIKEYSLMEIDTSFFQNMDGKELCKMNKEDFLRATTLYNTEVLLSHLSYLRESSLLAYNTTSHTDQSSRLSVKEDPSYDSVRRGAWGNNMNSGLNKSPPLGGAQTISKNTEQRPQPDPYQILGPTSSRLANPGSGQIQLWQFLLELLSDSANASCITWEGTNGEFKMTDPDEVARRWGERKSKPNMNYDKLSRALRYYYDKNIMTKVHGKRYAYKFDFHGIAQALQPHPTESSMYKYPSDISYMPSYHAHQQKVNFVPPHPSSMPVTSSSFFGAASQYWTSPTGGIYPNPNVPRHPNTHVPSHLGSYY
# Outline: (§1)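 A tag-only sample was pooled with DNA-barcoded human transcription factors that had been expressed in yeast as GST fusions and captured on glutathione beads. The pools were incubated for 30 min at room temperature with 200 nmole of a random double-stranded 16-mer DNA library in Tris/NaCl/DTT/glycerol buffer, then washed, crosslinked with 0.1% formaldehyde, proximity-ligated (BsaI/T4 ligase, 1 h, 37 °C), PCR-amplified and sequenced on an Illumina NextSeq500. Binding signal is each hexamer's read frequency for a factor divided by its frequency for the tag-only sample.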
# [2] = molecular target: T2, ELK1 (Homo sapiens, UniProt P19419 1-428)
# T2 sequence: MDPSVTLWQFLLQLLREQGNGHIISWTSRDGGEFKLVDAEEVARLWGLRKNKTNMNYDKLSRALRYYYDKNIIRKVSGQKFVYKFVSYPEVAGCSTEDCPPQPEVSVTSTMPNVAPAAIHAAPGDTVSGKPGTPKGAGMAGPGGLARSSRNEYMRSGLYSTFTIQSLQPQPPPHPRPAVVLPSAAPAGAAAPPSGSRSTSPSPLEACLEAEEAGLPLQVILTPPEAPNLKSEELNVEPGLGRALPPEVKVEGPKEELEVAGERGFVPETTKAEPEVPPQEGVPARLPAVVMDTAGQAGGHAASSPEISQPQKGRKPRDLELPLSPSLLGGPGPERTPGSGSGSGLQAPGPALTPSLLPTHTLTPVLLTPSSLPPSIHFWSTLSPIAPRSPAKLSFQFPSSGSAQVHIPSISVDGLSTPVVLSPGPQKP
# Outline: as §1
# [3] = molecular target: T3, GABPA (Homo sapiens, UniProt Q06546 1-454)
# T3 sequence: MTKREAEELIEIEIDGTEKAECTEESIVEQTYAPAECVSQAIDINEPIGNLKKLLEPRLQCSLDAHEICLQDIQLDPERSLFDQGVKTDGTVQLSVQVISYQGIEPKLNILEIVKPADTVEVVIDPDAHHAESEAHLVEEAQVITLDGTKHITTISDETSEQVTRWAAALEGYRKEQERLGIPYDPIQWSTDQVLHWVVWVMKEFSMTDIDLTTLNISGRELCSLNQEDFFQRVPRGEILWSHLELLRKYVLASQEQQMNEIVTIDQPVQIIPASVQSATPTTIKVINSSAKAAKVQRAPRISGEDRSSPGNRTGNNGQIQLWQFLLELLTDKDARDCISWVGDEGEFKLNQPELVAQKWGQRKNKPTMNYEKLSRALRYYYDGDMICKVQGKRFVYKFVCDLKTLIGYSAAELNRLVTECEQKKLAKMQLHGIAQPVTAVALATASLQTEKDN
# Outline: as §1
# [4] = molecular target: T4, ERG (Homo sapiens, UniProt P11308 1-479)
# T4 sequence: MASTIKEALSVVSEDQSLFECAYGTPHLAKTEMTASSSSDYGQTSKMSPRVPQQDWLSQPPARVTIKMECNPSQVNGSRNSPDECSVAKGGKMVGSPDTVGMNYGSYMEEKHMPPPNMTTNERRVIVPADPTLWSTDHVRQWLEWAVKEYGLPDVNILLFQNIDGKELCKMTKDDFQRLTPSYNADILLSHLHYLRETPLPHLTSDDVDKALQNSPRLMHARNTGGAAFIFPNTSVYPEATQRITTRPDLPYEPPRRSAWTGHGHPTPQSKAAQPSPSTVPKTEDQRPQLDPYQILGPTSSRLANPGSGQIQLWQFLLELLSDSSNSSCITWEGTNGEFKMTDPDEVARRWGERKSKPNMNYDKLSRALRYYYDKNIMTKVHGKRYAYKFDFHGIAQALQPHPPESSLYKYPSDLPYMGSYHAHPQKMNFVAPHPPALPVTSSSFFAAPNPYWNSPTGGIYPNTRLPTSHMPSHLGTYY
# Outline: as §1
# [5] = molecular target: ELF1 (Homo sapiens, UniProt P32519 1-619)
# Outline: as §1
# [6] = molecular target: T5, EHF (Homo sapiens, UniProt Q9NZC4 1-300)
# T5 sequence: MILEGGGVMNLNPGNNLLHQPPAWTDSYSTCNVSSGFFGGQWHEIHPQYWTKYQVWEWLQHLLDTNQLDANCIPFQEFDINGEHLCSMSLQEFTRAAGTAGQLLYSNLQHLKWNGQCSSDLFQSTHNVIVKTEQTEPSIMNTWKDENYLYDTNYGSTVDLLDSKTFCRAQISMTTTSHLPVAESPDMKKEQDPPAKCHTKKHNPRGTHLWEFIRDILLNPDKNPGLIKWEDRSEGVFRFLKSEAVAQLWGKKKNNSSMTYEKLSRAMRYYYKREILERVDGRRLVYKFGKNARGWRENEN
# Outline: as §1
# [7] = molecular target: SPI1 (Homo sapiens, UniProt P17947 1-270)
# Outline: as §1
# [8] = molecular target: SPIB (Homo sapiens, UniProt Q01892 1-262)
# Outline: as §1
# [9] = molecular target: T6, ELK3 (Homo sapiens, UniProt P41970 1-407)
# T6 sequence: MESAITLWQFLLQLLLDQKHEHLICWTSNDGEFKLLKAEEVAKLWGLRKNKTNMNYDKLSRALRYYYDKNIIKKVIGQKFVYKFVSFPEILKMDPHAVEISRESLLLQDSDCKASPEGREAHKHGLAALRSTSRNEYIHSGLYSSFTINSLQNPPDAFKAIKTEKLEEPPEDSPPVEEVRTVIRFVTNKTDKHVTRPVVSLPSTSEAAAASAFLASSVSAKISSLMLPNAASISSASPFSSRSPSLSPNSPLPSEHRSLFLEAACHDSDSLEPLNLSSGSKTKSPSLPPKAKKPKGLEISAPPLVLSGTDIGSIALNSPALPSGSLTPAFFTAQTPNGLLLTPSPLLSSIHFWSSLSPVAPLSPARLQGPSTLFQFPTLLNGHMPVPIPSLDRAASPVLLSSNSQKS
# Outline: as §1
# SPIB, sequence (Q01892 whole entry): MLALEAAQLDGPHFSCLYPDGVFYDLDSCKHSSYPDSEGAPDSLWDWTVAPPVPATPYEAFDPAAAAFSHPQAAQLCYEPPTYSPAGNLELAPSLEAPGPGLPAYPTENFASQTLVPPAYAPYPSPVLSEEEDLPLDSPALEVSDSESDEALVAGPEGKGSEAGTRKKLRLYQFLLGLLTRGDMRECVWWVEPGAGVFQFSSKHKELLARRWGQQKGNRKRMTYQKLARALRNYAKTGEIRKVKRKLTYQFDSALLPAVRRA
# ELF1, sequence (P32519 whole entry): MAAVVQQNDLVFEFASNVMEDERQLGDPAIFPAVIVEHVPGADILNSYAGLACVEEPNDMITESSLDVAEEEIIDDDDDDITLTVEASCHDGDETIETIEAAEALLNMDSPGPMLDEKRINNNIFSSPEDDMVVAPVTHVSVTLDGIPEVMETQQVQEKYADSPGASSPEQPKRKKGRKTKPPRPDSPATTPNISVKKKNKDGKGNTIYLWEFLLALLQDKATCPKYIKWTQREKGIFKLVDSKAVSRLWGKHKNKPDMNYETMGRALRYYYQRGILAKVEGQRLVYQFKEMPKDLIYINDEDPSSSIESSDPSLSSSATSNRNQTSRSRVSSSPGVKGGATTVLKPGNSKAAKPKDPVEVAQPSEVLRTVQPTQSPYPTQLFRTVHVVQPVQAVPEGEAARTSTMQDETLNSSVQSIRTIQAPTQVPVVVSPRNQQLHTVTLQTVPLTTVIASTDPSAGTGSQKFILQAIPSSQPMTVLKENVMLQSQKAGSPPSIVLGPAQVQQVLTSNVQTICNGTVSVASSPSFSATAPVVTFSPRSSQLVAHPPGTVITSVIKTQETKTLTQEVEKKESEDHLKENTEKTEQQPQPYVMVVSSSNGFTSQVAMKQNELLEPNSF
sequence,measurement,setting,value
ATCATC,binding signal,[1],"1.17 fold enrichment (6-mer frequency, TF over GST control)"
same,binding signal,[2],"1.2 fold enrichment (6-mer frequency, TF over GST control)"
same,binding signal,[3],"1.19 fold enrichment (6-mer frequency, TF over GST control)"
same,binding signal,[4],"1.17 fold enrichment (6-mer frequency, TF over GST control)"
same,binding signal,[5],"1.25 fold enrichment (6-mer frequency, TF over GST control)"
same,binding signal,[6],"1.25 fold enrichment (6-mer frequency, TF over GST control)"
same,binding signal,[7],"1.14 fold enrichment (6-mer frequency, TF over GST control)"
same,binding signal,[8],"1.19 fold enrichment (6-mer frequency, TF over GST control)"
same,binding signal,[9],"1.08 fold enrichment (6-mer frequency, TF over GST control)"
